HPGD inh = qHTS Assay for Inhibitors of HPGD (15-Hydroxyprostaglandin Dehydrogenase). 15-hydroxyprostaglandin dehydrogenase [NAD(+)] (Homo sapiens), P15428. purified HPGD, NADH fluorescence kinetic, PGE2 substrate. Potency, µM, for inactives: at the top dose activity change, negative = inhibition, usual class: inhibitors. 4.3% of 150,000 active; active = well fitted inhibition curve with a large enough effect, not every such curve was filed as active; inconclusive = small, poorly fitted or top-dose-only effect, or another doubt; inactive = no such curve, though single readings can be large or run the other way; note: potency is the fitted concentration of half-maximal effect; % is set by controls: 0 for no effect and ±100 for the full control effect
Target sequence (P15428 whole entry, looked up): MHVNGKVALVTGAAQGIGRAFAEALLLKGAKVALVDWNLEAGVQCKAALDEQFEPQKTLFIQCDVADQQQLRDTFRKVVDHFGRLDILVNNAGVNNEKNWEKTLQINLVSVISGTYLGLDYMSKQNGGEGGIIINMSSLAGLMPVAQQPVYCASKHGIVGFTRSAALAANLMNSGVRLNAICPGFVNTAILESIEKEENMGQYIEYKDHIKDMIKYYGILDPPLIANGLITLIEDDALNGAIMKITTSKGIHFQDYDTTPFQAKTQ
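20 nM HPGD preincubated 15 min at room temperature with compound in 50 mM Tris-HCl pH 8, 0.01% Tween 20. Started with 1 mM NAD+ and 30 uM prostaglandin E2; NADH fluorescence (360/450 nm) read 5 times over 30-s intervals, last minus first.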
CBFb-RUNX1 inh = qHTS Assay for Compounds Blocking the Interaction Between CBF-beta and RUNX1 for the Treatment of Acute Myeloid Leukemia | Runt-related transcription factor 1 (Homo sapiens) + Core-binding factor subunit beta … | AlphaScreen CBFb-His/RUNX1-biotin binding, biochemical | Potency, µM (doses to about 59.8 µM), for inactives: at the highest dose activity, negative = inhibition, most hits filed as inhibitors | 230,000 tested, under 10 active | AID 1477, 2009; note: % of control where 0% means no effect
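Inhibition was taken as any reduction in AlphaScreen signal from the CBF-beta–RUNX1 pair (His and biotin tags, 30 nM each), measured after compound (15 min) and bead (90 min) incubations at room temperature.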
HTT aggregate = qHTS Multiplex Assay to Identify Dual Action Probes in a Cell Model of Huntington: Aggregate Formation (GFP). PC12 HttQ103-GFP aggregates, Acumen cytometry, 40 h. Potency, µM (titrated, usually from 46.1 µM), for inactives: at the top dose activity change, negative = inhibition, actives largely listed as inhibitors. 1.1% of 220,000 active; note: potency is the fitted concentration of half-maximal effect; % is set by controls: 0 for no effect and ±100 for the full control effect; nearly all actives have a fitted effect of over 60% in size
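Ecdysone-promoter PC12 model expressing HTT exon 1 Q103 fused to GFP, induced by tebufenozide at 100 nM final. Compounds titrated; aggregates sized 1–25 µm scored on a 488 nm laser cytometer.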
HTT cytoprotect = qHTS Multiplex Assay to Identify Dual Action Probes in a Cell Model of Huntington: Cytoprotection (ATP); PC12 HTT-Q103 induced, cytoprotection, ATP luminescence, 40 h; Potency, µM (titrated, usually from 56.4 µM), without a hit: cytoprotection (ATP increase), hits mostly activators; 0.14% of 230,000 active; note: potency is the fitted concentration of half-maximal effect; % of control where 0% means no effect; nearly all actives have a fitted effect of over 45% in size
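Cells were plated at 1500 per well in phenol red-free DMEM with 5% equine and 5% calf serum. Tebufenozide (100 nM final) and compounds were added, then ATPlite reagent, and luminescence was read.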
PNC assembly inh = High Content Assay for Compounds that inhibit the Assembly of the Perinucleolar Compartment. PC3M PTB-GFP, PNC prevalence imaging, 16 h; active compounds read low. activity change (PNC), negative = inhibition, % at 10 µM. 3.1% of 140,000 active. AID 2417, 2010;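 active = readout at or below -70, meaning at least 70% loss of cells showing the perinucleolar compartment, a nuclear body marking cancer cells; inconclusive = readout between -30 and a set limit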;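 note: plate controls were DMSO wells for no effect and camptothecin positive control wells for full effect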
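Compounds are pinned in duplicate onto adhered PC3M cells stably expressing GFP-tagged PTB and incubated 16 h at 37 C. Cells are then fixed, nuclei stained with Hoechst, and PNC-positive cells counted.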
ALDH1A1 block = qHTS Assay for Inhibitors of Aldehyde Dehydrogenase 1 (ALDH1A1); Potency, µM (doses to about 75.3 µM), for inactives: top-dose activity, negative = inhibition, usual class: inhibitors; Purified ALDH1A1, NADH fluorescence, propionaldehyde substrate; 7.3% of 220,000 active; active = well fitted inhibition curve with a large enough effect, not every such curve was filed as active; inconclusive = small, poorly fitted or top-dose-only effect, or another doubt; inactive = no such curve, though single readings can be large or run the other way;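 note: potency is the fitted concentration of half-maximal effect; plate controls were no enzyme wells and a reference inhibitor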
Target sequence (P00352 whole entry, looked up): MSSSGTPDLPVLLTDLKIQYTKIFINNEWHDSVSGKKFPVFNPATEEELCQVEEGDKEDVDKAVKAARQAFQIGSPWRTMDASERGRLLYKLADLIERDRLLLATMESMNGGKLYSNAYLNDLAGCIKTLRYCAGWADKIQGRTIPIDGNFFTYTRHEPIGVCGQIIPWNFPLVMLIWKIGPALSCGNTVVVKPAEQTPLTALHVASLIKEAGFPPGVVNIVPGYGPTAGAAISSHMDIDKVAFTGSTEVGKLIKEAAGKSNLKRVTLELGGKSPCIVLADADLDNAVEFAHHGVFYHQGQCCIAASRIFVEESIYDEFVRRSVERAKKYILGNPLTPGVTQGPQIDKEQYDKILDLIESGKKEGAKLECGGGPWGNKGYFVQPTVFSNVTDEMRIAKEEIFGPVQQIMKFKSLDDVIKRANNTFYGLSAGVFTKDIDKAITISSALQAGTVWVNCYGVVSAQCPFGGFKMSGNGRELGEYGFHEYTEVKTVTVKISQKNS
Active calls of the source: *; ? = inconclusive; . = no result shown; [ ] = remark or other dose. This is a sample that favours compounds with a hit; in the whole collection about 11% have one here. Unless noted, calls come from the whole dose curve; as a rule, active = well fitted curve in the direction sought with a large enough effect; inconclusive = small, poorly fitted or top-dose-only effect, or another doubt; inactive = no such curve, though single readings can be large; an effect the other way counts as inactive or inconclusive.

SMILES | HPGD inh | CBFb-RUNX1 inh | HTT aggregate | HTT cytoprotect | PNC assembly inh | ALDH1A1 block
COCCNC(=O)CCCCCn1c(=S)[nH]c2ccccc2c1=O | 13µM* | -1% | -4% | -9% | 128 | 3%
CCCCCCCCCCCCC/C=C/[C@@H](O)[C@H](CO)N(C)C | -2% | 1% | . | 3% | . | 0%
O=C(Nc1cccc(S(=O)(=O)N2CCCCCC2)c1)c1ccc2c(c1)OCO2 | -3% | 6% | ? | 4%[10 µM] | ? | -13%
CCN(CC)CCCCNc1ncc2cc(-c3cc(OC)cc(OC)c3)c(NC(=O)NC(C)(C)C)nc2n1 | . | 20% | . | . | . | .
c1ccc2c(c1)CCN(c1ncnc3c1[nH]c1ccccc13)C2 | -19% | 6% | 11µM* | -72% | ? | -8%
CN(C)CCC(=O)[C@@]1(O)CC[C@H]2[C@H]3CC=C4C[C@@H](O)CC[C@]4(C)[C@H]3CC[C@]21C | -11% | . | . | -1%[10 µM] | . | 0.32µM*
O=S(=O)(c1cccs1)N1CCN(CC(O)COC2CCCc3ccccc32)CC1 (centres undefined) | -16% | 3% | -3% | 0% | 9 | ?
Cc1cc(O)c(C)c2sc(N)nc12 | . | 7% | . | . | . | .
CCCCn1c(NCc2ccncc2)nc2ccccc21 | . | 9% | -8% | . | . | 18%
NC(=O)c1ccc[n+](CC(=O)c2ccc(F)cc2)c1 | . | -1% | 20%[9.22 µM] | 13%[10 µM] | . | .
O=C(c1ccc(Cl)cc1)c1ccc(OCC(O)CN2CCOCC2)cc1 (centres undefined) | -9% | 0% | -20% | 18% | ? | -1%
CCOC(=O)CC(=O)Nc1ccc(C(=O)OCC)cc1 | -12% | -2% | -11% | -5% | 2 | -5%
COC(=O)C1=CO[C@@H](C)[C@@H]2CN3CCc4c([nH]c5ccccc45)[C@@H]3C[C@H]12 | . | -16% | . | . | . | .
Cc1occc1-c1n[nH]c(=S)n1C | . | -1% | 20% | ? | . | 4%
COc1ccc(/C=C/C(=O)c2cc(F)ccc2OC(=O)c2ccccc2C)cc1OC | -16% | -14% | ? | -85%[10 µM] | -88* | 6%
Cc1cc(NC(=O)CSc2nc(-c3ccco3)cc(C(F)(F)F)n2)no1 | -25% | 8% | 8% | 14%[10 µM] | -116* | 2%
O=C(CCN1CCOCC1)N/N=C/c1cc(Br)cc(Br)c1O | . | -17% | -12%[9.22 µM] | 1%[10 µM] | . | -1%
Cc1cc(C)c(/C=C2/C(=O)Nc3ccccc32)[nH]1 | . | . | . | 28%[1.9 µM] | . | .
CC(=O)NC1[C@H]([C@H](O)[C@H](O)CO)OC(C(=O)O)=C[C@H]1N=C(N)N (some centres undefined) | . | . | 2% | 12% | . | .
CN(C)c1ccc(N=c2sc3ccccc3n2C)cc1 | -28% | . | -26% | -40% | 28 | 2µM*
COc1ccc(Oc2ncc3ncc(=O)n(Cc4ccc(F)cc4)c3n2)cc1 | 32µM* | . | . | -133% | . | ?
O=C(O)c1ccc2c(c1)C(=O)N([C@H](Cc1ccc(-c3ccccc3)cc1)C(=O)O)C2=O | . | 11% | . | . | . | .
COc1ccc2nc(/N=C/c3c(C)[nH]n(-c4ccc(C)cc4)c3=O)sc2c1 | -27% | -17% | -6% | -13%[10 µM] | 74 | ?
N/C(=N/OS(=O)(=O)c1ccc([N+](=O)[O-])cc1)c1ccncc1 | . | 3% | -17% | ? | . | 32µM*
O=S(=O)(c1ccc(N2CCCC2)cc1)C(F)(F)F | -5% | 21% | 10µM* | -3% | -24 | -1%
SMILES | HPGD inh | CBFb-RUNX1 inh | HTT aggregate | HTT cytoprotect | PNC assembly inh | ALDH1A1 block
Cc1ccc2[nH]c(-c3ccccc3)cc(=O)c2c1 | ? | 8% | -12% | -51%[10 µM] | -111* | -26%
CCN1C(=O)/C(=C/c2cn(C)nc2C)SC1=S | -12% | -3% | 7% | -13% | 30 | 4µM*
CS(=O)(=O)N1CCc2cc(C(=O)N3CCOCC3)ccc21 | -18% | 7% | -12% | -12%[10 µM] | 17 | 15%
Cc1ccc(OCCn2c(=S)[nH]c3c(N)ncnc32)cc1 | . | -9% | 8% | -45% | . | 7.9µM*
C=CCn1c(=O)/c(=C2/SC(C)=C(C)N2CC)s/c1=C1/C(=O)N(CC)C(=S)N1c1ccccc1 | -7% | -11% | 22% | 25% | ? | -5%
O=C(O)CC(C(=O)O)N1C(=O)/C(=C/c2ccc(-c3nc4ccccc4s3)o2)SC1=S (centres undefined) | 25µM* | -7% | 9% | 2%[10 µM] | ? | 10µM*
FC(F)(F)c1ccc(Cl)c(N/N=C/c2ccc(N3CCOCC3)s2)c1 | ? | -7% | 15% | 9%[10 µM] | -3 | 4.5µM*
O=C1CSC(=S)N1N1C(=O)c2cccc([N+](=O)[O-])c2C1=O | . | ? | -7% | -18% | . | 7.9µM*
COC(=O)c1ccc(-c2nc(O)c(C)s2)cc1 | . | -4% | 12%[9.22 µM] | -23% | . | 20µM*
O=C(Nc1nc2c(s1)CCCC2)c1cccc(S(=O)(=O)N2CCCc3ccccc32)c1 | ? | -1% | ? | . | ? | ?
CCN(CC)S(=O)(=O)c1ccc(NC(=O)Nc2cccc(C(F)(F)F)c2)cc1 | -1% | 10% | 16µM* | -63% | 16 | 8%
Cc1cc(C(=O)N/N=C2\CC(=O)CC(C)(C)C2)n[nH]1 | -13% | 0% | -15% | 11% | 37 | 13%
CC(NC(=O)c1ccc([N+](=O)[O-])cc1[N+](=O)[O-])c1ccc(-c2ccccc2)cc1 (centres undefined) | -7% | -10% | -14% | 10%[10 µM] | ? | 3%
CCCc1cc(=O)[nH]c(SCc2ccc(F)cc2)n1 | . | 2% | -8%[9.22 µM] | 1%[10 µM] | . | .
O=C(C1=C[C@H](C2CCCCC2)C[C@H](OCc2ccc(CO)cc2)O1)N1CCN(Cc2ccccc2)CC1 | . | -3% | 24%[9.22 µM] | 37%[10 µM] | . | 14µM*
COc1ccc(C(=O)Nc2ccc(Cl)c(S(=O)(=O)Nc3ccccc3OC)c2)cc1 | -29% | -9% | ? | 15%[10 µM] | ? | ?
C=CCn1c(SCc2ccccc2)nc2scc(-c3ccc(C)o3)c2c1=O | -11% | 0% | 6% | -8% | 82 | ?
Cc1ccc(CC(=O)Nc2nc3c(s2)CCCC3)cc1 | -11% | -5% | -24% | 4% | -100* | -3%
CCCC(=O)NC(c1ccc2c(c1)OCO2)c1cc(Cl)c2cccnc2c1O (centres undefined) | -8% | -25% | 2.8µM* | -69%[10 µM] | ? | 2%
C=CCn1c(N)cc(=O)nc1SCC(=O)N1CCN(c2ccc(F)cc2)CC1 | -7% | 5% | -2% | 1%[10 µM] | 6 | 14µM*
Cc1ccc(/C=N/c2sc3c(c2C#N)CCCCC3)o1 | -14% | -6% | 8% | -17% | 7 | ?
